# Data: the supplement of paper PMC6555819
# What was measured:
# Experiment in all cases: PBM binding z-score (relative to random genomic background probes); higher = stronger binding; sequences stand for … in GC…GCGATTGACAGCGTAGAATGAAGG
# [1] = tested on: RARb homodimer (NR concentration 270 nM)
# Method in brief: (§1)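 Scanned fluorescence from custom Agilent 4×180K protein-binding microarrays was regression-normalized. Binding z-scores use random background probes as reference. Ligand-free nuclear receptor dimers were incubated on the arrays for 1 h and detected with antibodies against each partner (one per run).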
# [2] = tested on: RARg:RXRa (NR concentration 270 nM, RXRa partner concentration 90 nM)
# Method in brief: as §1
# [3] = tested on: RARg homodimer (NR concentration 270 nM)
# Method in brief: as §1
# [4] = tested on: RXRa DBDmut IVT, anti-RXR (DBD mutation: RXRa K156A/R161A, NR concentration 90 nM)
# Method in brief: as §1
# [5] = tested on: RXRa homodimer (NR concentration 180 nM)
# Method in brief: as §1
# [6] = tested on: THRa:RXRa (NR concentration 90 nM, RXRa partner concentration 90 nM)
# Method in brief: as §1
# [7] = tested on: THRa homodimer (NR concentration 90 nM)
# Method in brief: as §1
# [8] = tested on: VDR homodimer (NR concentration 270 nM)
# Method in brief: as §1
Sequence,PBM binding z-score [1],PBM binding z-score [2],PBM binding z-score [3],PBM binding z-score [4],PBM binding z-score [5],PBM binding z-score [6],PBM binding z-score [7],PBM binding z-score [8]
CCTGCTAGGTCAATGGTCAGCTTAAGCAGCTCGC,3.14,3.62,4.2,2,2.25,2.31,0.712,0.066
TCATACAGGTAAAGGTGAAAGTCGAACGATATGA,1.73,1.78,1.69,1.17,2.23,1.46,0.0499,0.141
TCACATAGGTAAACAGGTGAAAGTCCGTAAGTTA,0.832,0.608,0.415,0.731,1.12,0.714,0.454,0.318
CCTTACGGGTCACTGACAGGTTAAAGCATTTGGA,3.06,6.25,5.25,1.51,5.63,2.9,-0.0327,0.937
CGTCAAAGTTCAACTAAGGTAACGTACAGCACGC,4.47,6.1,6.82,4.86,5.14,5.27,2.13,4.15
CGAACTAGGTCATCCAGGACAGTGATTACATTGA,1.77,4.03,5.13,2.49,3.37,3.68,2.14,2.32
CCTCTTAGTTGACCATAAGGGCAACCGAAGCTCG,2.25,1.17,1.15,0.285,0.712,2.07,1.59,0.985
GTACCAAGGTGAATAGCTCGTTGATGAGTAGGCG,0.121,0.285,0.489,-0.348,0.453,1.15,0.236,-0.63
ATATGTAGGTTACATCCGGGCCATTCAGGCTATG,0.788,1.35,0.995,0.497,0.936,2.04,0.851,0.406
TAGCCTAGGTCAGATCGGGCTAGTATACGCTATA,1.59,2.48,3.26,-0.66,1.34,3.37,-0.538,-0.698
CCAGACAAGTGAGAAGGTAACTCAGCCTCGATTA,0.174,0.0341,0.205,0.366,0.108,0.152,0.461,0.281
ACAGACAGCTGAGTGAAGGTAACTCAGCTGGACG,-0.758,-0.23,-0.426,-0.997,0.00757,-0.178,-0.586,-0.66
AGTCAAAGTTCGCTAGGTAACGTAAGATTCAGCT,0.79,1.41,1.49,1.92,0.868,0.668,-0.0669,0.872
CGTCCAAGGTCAAAGGTCCGTGAAGAGATGACGG,3.99,6.31,6.35,3.54,6.84,3.99,2.24,2.87
TCTTGTAGATCAGCAGCTTAAGAAAGCTGGCCAA,-0.684,-0.435,-0.915,0.258,-0.355,-0.626,-0.605,-0.685
ACTAGTTGGTCAGCTGAGGTCACGCACAATTCGG,4.79,4.85,4.8,1.32,4.79,5.26,5.78,3.51
GAAACGAGGGCATTCGAGTTGATAGCATGGCGAT,0.628,1.26,1.38,3.03,1.09,3.47,-0.43,3.34
CCTGACGGGTCACTGACAGGTTATAGCATTTGGA,2.98,5.4,4.25,1.04,4.25,2.44,0.0984,0.76
AGAATGAGGTTACCAAAGATCCGGGAAACGCTTG,0.848,1.96,1.65,1.05,2.5,2.61,0.714,0.252

Sequence,PBM binding z-score [1],PBM binding z-score [2],PBM binding z-score [3],PBM binding z-score [4],PBM binding z-score [5],PBM binding z-score [6],PBM binding z-score [7],PBM binding z-score [8]
TCATATAGGTAAAGGGGAAAGTCGAACGATATGA,0.241,0.707,0.688,1.39,1.21,0.241,-0.0232,-0.173
GGAACGAGGGCAAGCTGATAGCAGAGTTTGATGG,0.957,1.17,1.95,1.68,0.6,0.878,-0.593,1.03
TCATATACGTAAACAGGTGAAAGTCCGTAAGTTA,0.865,0.708,0.405,1.91,0.88,0.985,0.342,0.357
TCTAGCAGGCCAGAGGGTCAATCAAGAGGTACGG,2.63,2.97,2.14,-0.246,2.87,1.62,-0.729,0.802
AGAATGAGGCTAAGATCAGGGAAACAGAATACAT,0.17,0.222,0.265,-0.309,-0.046,0.533,0.04,-0.208
GGAACGAGGGCATTGGAGTTGATAGCATGGCGAT,1.04,1.13,1.42,2.75,0.72,1.9,-0.24,2.58
CCGAGTAGGTTATGGGGCATTCAGGCAACGGTGA,1.08,0.469,0.552,0.0295,0.728,0.503,0.317,-0.196
TCGAGTAGGTTACCAACGGGGCATTCAGCTTTCT,0.583,1.52,0.504,0.191,0.733,0.042,-0.794,-0.578
GCTATTAGTTGAAAGGTCAACCGAATGATTCTCG,5.01,6.07,5.57,1.88,7.11,3.83,1.41,2.06
GCTCGGAGGACAAGGTTAGAGCTTTGTCCGTAGA,0.733,0.376,1.01,-0.384,0.102,1.28,-0.0516,-0.796
TATCGGAGGACACGAAAGGTCAGAGCTCGACATC,5.03,4.79,5.31,0.361,4.07,3.95,1.59,1.67
CCTACTGGGCCATCAGGTCATTTATATCAACGTT,2.44,1.8,1.64,0.641,0.891,3.14,3.01,1.61
ATCTATAGGTAACCAAGTTCAGTGAATGCCGAAC,1.42,0.853,0.891,1.04,0.806,1.05,0.378,2.84
TCGAGTAGGTAACCAATGGGGCATTCAGCTTTCT,-0.0946,-0.146,-0.427,0.00393,0.0647,0.124,-0.752,-0.729
CCAGACATGTGAGAAGGTAACTCAGCCTCGATTA,0.158,-0.0792,0.231,0.753,0.09,-0.0389,0.447,0.382
CCGACTGGGGCACGGTTACCATAACGCACAGCCA,0.696,0.548,1.13,-1.14,0.163,-0.214,-0.521,-0.442
TCTTGTAGATCAAGCAGGTTAAGTAAGCCTGAGT,0.0988,-0.201,-0.463,0.439,0.0943,0.33,-0.503,-0.0277
AGAACGAGAGCAATGAGTTGATAGCACGGGTGGC,-0.971,-0.154,-0.0386,-0.0984,0.0785,-0.86,-1.05,0.253
TGAATGAGGTTAAAGATCAGGGTACGTGGCGTCG,1.27,2.36,1.42,1.41,3.5,2.78,0.878,1.25

Sequence,PBM binding z-score [1],PBM binding z-score [2],PBM binding z-score [3],PBM binding z-score [4],PBM binding z-score [5],PBM binding z-score [6],PBM binding z-score [7],PBM binding z-score [8]
TAGCCTAGGTCAGATTGGGCCAGTATACGCTATA,2.06,2.79,3.72,-0.225,1.25,3.56,-0.0542,-0.257
GATTGTAGATCAAGGTTAAGAAAGACTAAGCTAA,-0.213,0.14,0.339,-0.224,0.781,0.867,-0.616,-0.0253
CGAACTAGATCATCCAGGACAGTGAATACATTGA,0.254,0.0804,0.347,0.701,-0.151,1.13,1.14,0.494
ATCGAAAGTTCGACGAGGTGAGTATACACCGTTT,1.42,1.75,1.85,1.63,1.28,2.5,0.567,1.59
AGATTGAGGTTATTAAGATCAGGGAATTGCGGTC,1.06,1.07,0.837,1.55,1.44,2.37,0.869,1.49
AATACAGGGTCATCGTGGGCCAGAGTACGCACAG,3.78,5.59,4.97,3.19,6.45,4.44,1.46,3.9
TCTAGTTGGTCACGGAGGCCACACACGACGGGTA,2.01,1.65,2.06,0.633,1.06,0.977,0.377,0.2
ATATGTAGGTTAAGGGTCATTCGGGTTGGTTCGC,3.7,4.87,3.3,2.32,6.11,3.39,1.95,5.4
AGAATGAGGTTATGATCAGGGAAACAGAATACAT,0.715,1.74,1.11,1.02,2.16,2.44,0.714,0.317
CGCCAAAGTTCAACTAAGGTAACGTAAAGCACGC,4.29,5.87,6.48,4.67,4.49,5.24,2.11,3.81
GTTAGTTGGTCAGTAAAAGGTCACACACCGGTCG,5.25,5.67,5.37,1.14,6.08,3.68,2.18,2.3
GCTGCTAGGTAAACTGATGGTCAGCTAAAGCTCG,-0.0474,-0.174,-0.241,-0.0334,-0.342,-0.142,-0.754,-0.973
TCAGACAAGTGAAGGTAACTCAGGTACGCAGTCG,-0.322,0.211,0.249,1.1,0.825,1.1,-0.375,-0.0282
ACTAGCAGGCCAGGGGTCACTCAAGATTAGTCCG,4.12,5.09,4.23,1.31,6.16,3.5,1.05,2.8
GCGACTGGGGCATCACCAGGTTACCATAACTTAA,0.954,0.961,0.521,-0.237,0.427,1.92,0.551,-0.267
TAGCCTAGGTCATGCGGGCCAGTGTAGTGTCGGC,3.06,3.69,4.29,0.446,2.6,2.99,0.878,0.567
GGAACGACGGCAAAGTTGATAGCATCTGTCGACG,-0.736,-0.162,-0.0781,-0.543,0.157,-0.802,-1.24,-0.637
ATATGTAGGTTCAGGGTCATTCAGGTTGGTTCGC,3.58,4.1,3.01,3.37,5.25,3.92,3.36,6.06
TCGAGTAGGTTAGGGGCAATCAGAATGGCGTCGA,0.79,0.398,0.315,0.12,0.782,0.826,0.262,0.267
